{
  "source": "PubChem BioAssay (NCI)",
  "note": "The panel holds about 83,000 compounds, 20% with a hit somewhere; the sample as a whole holds those more often.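 Single-concentration screen, 48 h exposure, 96-well plates. Endpoint: percent growth. Below 10 = active.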 A number with no mark means an inactive call. Activity calls are given as the source filed them.",
  "data": [
    {"system": "MDA-MB-468 breast", "assay": "NCI-60 one-dose screen, 48 h (100 = growth as untreated, 0 = no growth, -100 = all killed)", "conditions": "10 µM unless noted", "values": [
      {"compound": "OCC1OC(n2cnc3c(Cl)ncnc32)CC1O", "note": "(stereo unspecified)", "growth": "91.9%"},
      {"compound": "c1csc(-c2ccc(CNc3c4ccccc4nc4ccccc34)cc2)c1", "growth": "-72.5% (active)"},
      {"compound": "COc1ccc(C2C3=C(COC3=O)N(CCO)c3cc4c(cc32)CCC4)cc1OC", "note": "(stereo unspecified)", "growth": "-17.1% (active)"},
      {"compound": "COC(=O)[C@]1(C)CCC[C@]2(C)[C@H]3C[C@@H]4[C@H]5[C@@H]6CC/C(=N\\OCC/C(N)=N/O)[C@H]5[C@@]3(CC[C@H]21)CC4(C(C)C)O6", "growth": "64.1%"},
      {"compound": "COc1ccc(/C=C(\\C#N)n2nnc3c(F)cccc32)cc1", "growth": "-7.36% (active)"},
      {"compound": "O=C(NNc1ccc(-c2ccccc2)nn1)c1ccccc1", "growth": "103%"}
    ]}
  ]
}
